# Test results reported in PubChem BioAssay (Tox21).
# Results filed as inconclusive are left out. A number with no mark means an inactive call. Activity calls are given as the source filed them. The call rests on the fitted dose curve; in most records, active means well fitted inhibition curve with a large enough effect in the repeat runs; inconclusive means weak or mixed curves; inactive means no such curve, though single readings can be large or run the other way.
# Target: Estrogen receptor (Homo sapiens) (UniProt P03372)
# Assay: qHTS assay to identify small molecule antagonists of the estrogen receptor alpha (ER-alpha) signaling pathway using the BG1 cell line in the presence of 0.1 nM 17-beta-estradiol (AID 1259244); further: nearly all actives have a fitted effect of over 50% in size
# Conditions: VM7Luc4E2 (BG1) ERE-luciferase, antagonist mode, 0.1 nM E2, 22 h; series mostly up to 92.4 µM; activity change, negative = inhibition: at the top concentration
# Description: National Center for Advancing Translational Sciences [NCATS]
# NIH Chemical Genomics Center [NCGC]
# U.S. Environmental Protection Agency [EPA]
# National Institutes of Environmental Health Sciences [NIEHS]
# National Toxicology Program [NTP]
# U.S. Food and Drug Administration [FDA]
# Estrogen receptor (ER), a member of the nuclear hormone receptor plays an important role in development, metabolic homeostasis and reproduction. Two subtypes of ER, ER-alpha and ER-beta, have similar expression patterns with some uniqueness in both types. Endocrine disrupting chemicals (EDCs) and their interactions with steroid hormone receptors like ER causes disruption of normal endocrine function. Therefore, it is important to understand the effect of environmental chemicals in ER signaling pathway. For identifying ER antagonists, VM7Luc4E2 cell line was used to screen against Tox21 compound libraries.
# VM7Luc4E2 cell line (provided by Denison MS, University of California) endogenously express full-length ER-alpha and is stably transfected with a plasmid containing four estrogen responsive elements (ERE) upstream of a luciferase reporter gene. The current screening for identification of ER-alpha inhibitors against Tox21 compound libraries used lower concentration (0.1 nM) of 17beta-Estradiol as a stimulator.
# Tox21 Assay Protocol Summary:
# VM7Luc4E2 cells were cultured in phenol red free assay medium containing 10% charcoal stripped FBS for 5 days prior to the assay. The cells were dispensed at 4,000 cells/well in 4 uL of assay medium into white wall/solid-bottom 1536-well plates (Corning Life Sciences, Corning, NY) using a Multidrop Combi (ThermoFisher Scientific, Waltham, MA) dispenser. After the assay plates were incubated at 37C and 5% CO2 for 24 hr, 23 nL of compounds dissolved in DMSO, positive controls or DMSO only was transferred to the assay plates by a Pintool station (Kalypsys, San Diego, CA). The transfer of compounds was followed by the addition of 1 uL of 0.1 nM (final concentration) agonist (17beta-Estradiol)/assay medium using a Flying Reagent Dispenser (FRD, Aurora Discovery, San Diego, CA). The plates were incubated at 37C and 5% CO2 for 22 hr. For luciferase reporter gene assay, 4 uL of ONE-Glo reagent (Promega Corporation, Madison, WI) was added to each well using the FRD and after 30 min incubation at room temperature luminescence intensity was measured using ViewLux plate reader (PerkinElmer, Shelton, CT).
# On the % scale 0 is the no-effect control and ±100 the full control effect; potency means the concentration at half of the fitted maximal effect.
# Chain of Estrogen receptor (Homo sapiens) (P03372 whole entry, looked up): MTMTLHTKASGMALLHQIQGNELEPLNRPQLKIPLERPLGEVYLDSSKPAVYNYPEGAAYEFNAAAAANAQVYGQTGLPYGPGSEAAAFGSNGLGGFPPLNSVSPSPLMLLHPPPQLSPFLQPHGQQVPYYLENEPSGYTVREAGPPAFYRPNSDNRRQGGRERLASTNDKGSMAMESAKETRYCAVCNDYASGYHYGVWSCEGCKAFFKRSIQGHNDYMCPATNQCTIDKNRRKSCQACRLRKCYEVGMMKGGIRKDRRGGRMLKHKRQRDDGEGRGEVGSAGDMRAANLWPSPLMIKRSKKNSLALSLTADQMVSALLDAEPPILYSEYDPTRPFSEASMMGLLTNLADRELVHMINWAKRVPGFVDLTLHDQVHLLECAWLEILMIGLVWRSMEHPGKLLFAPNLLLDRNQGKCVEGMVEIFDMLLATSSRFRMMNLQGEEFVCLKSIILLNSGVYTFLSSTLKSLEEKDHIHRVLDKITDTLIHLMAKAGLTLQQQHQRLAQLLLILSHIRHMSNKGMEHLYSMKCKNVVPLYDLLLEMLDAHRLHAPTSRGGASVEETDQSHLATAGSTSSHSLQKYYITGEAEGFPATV
SMILES,"activity change, negative = inhibition",Potency
O=S1OC[C@@H]2[C@H](CO1)[C@]1(Cl)C(Cl)=C(Cl)[C@@]2(Cl)C1(Cl)Cl (stereo not given in full),-8.95%,–
O=[N+]([O-])C(Br)(CO)CO,-0.71%,–
CC(=O)CCC(C)=O,0%,–
BrCCCCBr,3.78%,–
CCOP(=O)(OCC)O/C(=C/Cl)c1ccc(Cl)cc1Cl,–,54.5 µM (active)
O=C(CBr)OCc1ccccc1,-0.845%,–
C=CC(=O)OCC(C)O (stereo not given),3.85%,–
O=C(CBr)c1ccccc1,11.3%,–
CCCN(CCC)c1c([N+](=O)[O-])cc(S(C)(=O)=O)cc1[N+](=O)[O-],-0.0282%,–
Brc1ccccc1,3.6%,–
C=CC(C)=O,0.705%,–
CCC(Cl)CCl (stereo not given),11.6%,–
CC(=O)[C@H]1CC[C@H]2[C@@H]3CC[C@H]4C[C@](C)(O)CC[C@]4(C)[C@H]3CC[C@]12C,7.26% [at 42.5 µM],–
Clc1cc(C(Cl)(Cl)Cl)cnc1Cl,0.821%,–
CCOC(=O)C(Cl)C(C)=O (stereo not given),0.762%,–
Clc1ccc(C(OCCN2CCCCC2)c2ccccc2)cc1 (stereo not given),-27.3% [at 42.5 µM],–
COP(=S)(OC)Oc1ccc([N+](=O)[O-])cc1Cl,-2.35%,–
N#CCC#N,14.8%,–
O=C(O)COc1ccc(Cl)cc1,0.976%,–
COC(=O)C(Cl)C(=O)OC,-2.49% [at 42.5 µM],–

SMILES,"activity change, negative = inhibition",Potency
O=C=Nc1ccc(Cl)cc1,39.1%,–
CCCCC(CC)COP(=O)(Oc1ccccc1)Oc1ccccc1 (stereo not given),-2.39%,–
COc1c(C(C)(C)C)cc([N+](=O)[O-])c(C)c1[N+](=O)[O-],2.6%,–
COCCOCCO,1.48%,–
Sc1ccccc1Cl,6.35% [at 42.5 µM],–
C(=NC1CCCCC1)=NC1CCCCC1,–,43.3 µM (active)
COc1nn(CSP(=S)(OC)OC)c(=O)s1,-8.03%,–
CCOP(=S)(OCC)Oc1nc(Cl)c(Cl)cc1Cl,0.776%,–
Nc1ccc([N+](=O)[O-])cc1[N+](=O)[O-],-12.5%,–
Nc1nc(=S)[nH][nH]1,8.79%,–
CC(C)N(C(=O)COc1nnc(C(F)(F)F)s1)c1ccc(F)cc1,0.499%,–
Cl/C=C\C[N+]12CN3CN(CN(C3)C1)C2,2.47%,–
N#C/C(N)=C(/N)C#N,17.3%,–
O=C(NC(=O)c1c(F)cccc1F)Nc1cc(Cl)c(Oc2ncc(C(F)(F)F)cc2Cl)c(Cl)c1,–,29.3 µM (active)
COC(=O)C(Br)CBr (stereo not given),0.0987%,–
NNC(=O)c1cccnc1,-10.8%,–
CCOP(=S)(Oc1ccc([N+](=O)[O-])cc1)c1ccccc1 (stereo not given),2.91%,–
COC(=O)c1cncn1C(C)c1ccccc1 (stereo not given),-8.7% [at 42.5 µM],–
OCCCBr,-7.7%,–
CC1CC(CC2CCC(N)C(C)C2)CCC1N (stereo not given),0%,–
